In PubChem BioAssay (NCATS):
Inconclusive results are not listed. Calls of active or inactive are those of the source. The call rests on the fitted dose curve; in most records, active means well fitted inhibition curve with a large enough effect; inconclusive means small, poorly fitted or top-dose-only effect; inactive means flat fitted curve, though single readings scatter.

Target: Calcium and integrin-binding protein 1 (Homo sapiens) (UniProt Q99828)
Test: Primary qHTS for Identification of Calcium Integrin Binding Protein 1 (CIB1) Competitor (AID 1508620);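 further: GST tagged CIB1 binding a fluorescein labelled alphaIIb integrin peptide tracer; top concentration of the series differs between compounds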
Conditions: CIB1-GST / FITC-alphaIIb peptide fluorescence polarization; series mostly up to 114 µM; activity change, negative = inhibition: at the top concentration
Text: Assay Provider: Ulhas P. Naik, PhD Sidney Kimmel Medical College Thomas Jefferson University, Philadelphia, PA Primary function of platelets is to maintain hemostasis. At the site of vascular injury, platelets adhere to adhesive proteins such as collagen and von Willebrand factor. Adherent platelets are activated and generate soluble platelet agonists such as thrombin, ADP and thromboxane A2. Following exposure of circulating platelets to these agonists, results in platelet shape change, granule secretion and activation of platelet integrin alphaIIb-beta3. Ligand binding to activated integrin alphaIIb-beta3 triggers outside-in signaling, leading to platelet aggregation, stabilization of platelet plug, and clot retraction. Upon atherosclerotic plaque rupture also causes platelet plug formation, which underlies a number of cardiovascular diseases such as myocardial infraction and stroke. A number of anti-platelet drugs such as aspirin, clopidogrel, prasugrel, vorapaxar, and eptifibatide are currently available to prevent the thrombotic complications. However, these anti-platelet agents have several limitations including inherent variability in individual responses, developing resistance, and serious bleeding side effects. For these reasons they are not suitable for long-term protection. Based on the experiences with current anti-platelet drugs, it appears that the most useful therapeutic approach is to intersect the secondary responses such as integrin outside-in signaling or recruitment of platelets by TxA2 and secreted ADP. Compounds, which can largely preserve the primary hemostatic function of platelets but inhibit secondary response will be most desired therapeutic agents for treatment of cardiovascular disease. CIB1 is a calcium integrin binding protein, which specifically interact with the alphaIIb subunit of integrin alphaIIb-beta3. Binding of CIB1 to alphaIIb regulates the outside-in signaling in platelets, which is needed for thrombus stabilization and thrombus growth. […] Therefore, we propose that discovery of a small molecule that can prevent the association of CIB1 and alphaIIb-beta3 will be a potential anti-platelet agent that can block the thrombus formation without undue effect on hemostasis. Reference: [1] Naik MU, Nigam A, Manrai P, et al. CIB1 deficiency results in impaired thrombosis: the potential role of CIB1 in outside-in signaling through integrin alpha IIb beta 3. J Thromb Haemost.
PROTOCOL TABLES SEQUENCE No. (1, 2, 3, etc.); […] (e.g., Cells, Incubation, Reagent, etc.); VALUE and DESCRIPTION. 1; Reagent; 3 uL; Protein or buffer (4/3x) 2; Compound; 46 nL; Control inhibitor / compound library 3; Time; 15 min; Room temperature incubation 4; Reagent; 1 uL; Fluorescent labeled peptide (4x) 5; Time; 1000 rpm; Centrifuge 6; Time; 15 min; Room temperature incubation 7; Detection; Ex 480/ Em 540; ViewLux Fluorescence Read NOTES (numbers refer to sequence above) 1; Protein Mixture: C1B1-GST (final concentrations of 1 uM). […] 3; Room temperature incubation. 4; Fluorescent Labeled Peptide: FITC-aIIb (final concentration of 100 nM). Sequence of alphaIIb peptide: Acetyl-[…]-FITC (purity is 95.83%). 5; Centrifuge 1000 rpm (164 g) for 15 seconds. 6; Room temperature incubation. 7; ViewLux Fluorescent Polization Read: excitation = 480(20) / emission = 540(25) S and P; FITC Dichroic mirror.
On the % scale 0 is the no-effect control and ±100 the full control effect.

Calcium and integrin-binding protein 1 (Homo sapiens), sequence (Q99828 whole entry, looked up): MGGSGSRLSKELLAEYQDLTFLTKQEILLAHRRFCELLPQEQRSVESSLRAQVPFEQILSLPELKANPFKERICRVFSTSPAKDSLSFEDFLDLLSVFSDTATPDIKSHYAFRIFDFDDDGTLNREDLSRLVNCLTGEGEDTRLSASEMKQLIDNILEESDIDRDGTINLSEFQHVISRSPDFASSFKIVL

| Structure (SMILES) | activity change, negative = inhibition |
| --- | --- |
| C=C(C)[C@@H]1[C@H]2OC(=O)[C@H]1[C@]1(O)C[C@H]3O[C@]34C(=O)O[C@H]2[C@]14C | -2.15% (inactive) |
| COC1CC(OC2CCC3(C=O)C(CCC4C3CCC3(C)C(C5=CC(=O)OC5)CCC43O)C2)OC(C)C1O (stereo not given) | -1.57% [at 57.7 µM] (inactive) |
| C/C(=C\c1csc(C)n1)[C@@H]1C[C@@H]2O[C@@H]2CCC[C@H](C)[C@H](O)[C@@H](C)C(=O)C(C)(C)[C@@H](O)CC(=O)O1 | -1.51% (inactive) |
| C=C(C)C(=O)O[C@H]1[C@@H]2[C@H](C)C(=O)O[C@@H]2C[C@@H](C)[C@@H]2C=CC(=O)[C@]21C | -5.8% [at 57.7 µM] (inactive) |
| NC(=O)[C@@H](CC1CC1)[C@@H](CCC(F)(F)F)C(=O)N[C@H]1N=C(c2ccccc2)c2cccc(F)c2NC1=O | 3.61% (inactive) |
| C[C@H](Nc1ncnc2nc[nH]c12)c1nc2ccc(F)cc2c(=O)n1-c1ccccc1 | 4.59% (inactive) |
| O=C(OC[C@H]1O[C@@H](Oc2ccc(O)cc2CO)[C@H](O)[C@@H](O)[C@@H]1O)c1ccccc1 | 1.22% [at 57.7 µM] (inactive) |
| N#Cc1ccccc1-c1cc(-c2ccccn2)cn(-c2ccccc2)c1=O | -0.784% (inactive) |
| CC(=O)OC[C@]12C[C@H](OC(C)=O)C(C)=C[C@H]1O[C@@H]1[C@H](O)[C@@H](O)[C@@]2(C)[C@]12CO2 | -4.35% [at 57.7 µM] (inactive) |
| C=CC(C)(C)c1[nH]c2c(CC=C(C)C)cc(CC=C(C)C)cc2c1C[C@@H]1NC(=O)[C@H](C)NC1=O | -0.306% (inactive) |
| CCOc1ccc(Oc2ccc(OCc3cc(F)ccc3F)cc2)c(N)c1 | 4.78% (inactive) |
| CC12CCC3C(C1)c1c(cc(O)c(C(=O)c4ccccc4)c1OC3(C)C)O2 (stereo not given) | 1.52% [at 57.7 µM] (inactive) |
| COc1cc2c(c(OC)c1OC)-c1ccc(SC)c(=O)cc1[C@@H](NC(C)=O)CC2 | -7.11% (inactive) |
| CC1CCCC(O)CCC/C=C/c2cc(O)cc(O)c2C(=O)O1 (stereo not given) | -0.788% [at 57.7 µM] (inactive) |
| CCC1(O)CCC2C3CCC4=CC(=O)CCC4C3CCC21CC (stereo not given) | 3.48% (inactive) |
| O=C1CN=C(c2ccccc2Cl)c2cc(Br)ccc2N1 | -0.755% (inactive) |
| CC(=O)OC[C@]12C[C@H](OC(=O)CC(C)C)C(C)=C[C@H]1O[C@@H]1[C@H](O)[C@@H](OC(C)=O)[C@@]2(C)[C@@]12CO2 | 1.1% [at 57.7 µM] (inactive) |
| CO/C1=C\C(C)=C\[C@@H](C)[C@@H](O)[C@@H](C)C/C(C)=C/C=C/[C@H](OC)[C@@H]([C@@H](C)[C@@H](O)[C@H](C)[C@@]2(O)C[C@@H](O)[C@H](C)[C@@H](C(C)C)O2)OC1=O | 3.19% [at 30.2 µM] (inactive) |
| NCCCCCNC1(c2ccccc2)CCCCC1 | -0.852% (inactive) |
| CC(=O)O[C@H]1CC[C@H]2[C@@H]3CC[C@H]4CC(=O)C=C(C)[C@]4(C)[C@H]3CC[C@]12C | 3.72% (inactive) |

| Structure (SMILES) | activity change, negative = inhibition |
| --- | --- |
| C[C@]12CC[C@H](O)C[C@H]1CC[C@@H]1[C@@H]2[C@H](O)C[C@]2(C)[C@@H](c3ccc(=O)oc3)CC[C@]12O | 3.82% (inactive) |
| C[C@]12CCC(=O)C=C1CC[C@@H]1[C@@H]2[C@@H](O)C[C@]2(C)C(=O)CC[C@@H]12 | -0.688% (inactive) |
| CS[C@]1(CO)C(=O)N2[C@H]3C(=CC=C[C@@H]3O)C[C@@]2(SC)C(=O)N1C | -0.162% [at 57.7 µM] (inactive) |
| C/C=C(/C)C1C=CC2CC(C)CC(C)C2C1/C(O)=C1\C(=O)NC(CC(C)(O)C(=O)O)C1=O (stereo not given) | 4.36% [at 57.7 µM] (inactive) |
| C[C@@H]1O[C@@H](O[C@H]2CC[C@@]3(C)C(CC[C@@H]4C3CC[C@]3(C)[C@@H](C5=CC(=O)OC5)CC[C@]43O)C2)[C@H](O)[C@H](O)[C@H]1O (stereo not given in full) | -6.91% [at 57.7 µM] (inactive) |
| CC(=O)O[C@H]1CC[C@@]2(CI)C(=CC[C@@H]3[C@@H]2CC[C@]2(C)C(=O)CC[C@@H]32)C1 | 9.9% (inactive) |
| CC(=O)OC[C@]12C[C@H](O)C(C)=C[C@H]1O[C@@H]1[C@H](O)[C@@H](O)[C@@]2(C)[C@]12CO2 | 0.806% [at 57.7 µM] (inactive) |
| Fc1cc(F)c2c(c1)C1C=CCC1C(c1cccnc1)N2 (stereo not given) | -4.14% (inactive) |
| Cc1ccc(Cn2nc(C(=O)N[C@@H]3C(C)(C)[C@@H]4CC[C@@]3(C)C4)cc2-c2ccc(Cl)c(C)c2)cc1 | -0.162% (inactive) |
| C/C1=C/[C@@H](C)C/C=C/[C@H]2[C@@H]3O[C@]3(C)[C@@H](C)[C@H]3[C@H](Cc4c[nH]c5ccccc45)NC(=O)[C@]32C(=O)/C=C\C(=O)[C@@H]1O | -6.85% [at 57.7 µM] (inactive) |
| COC1CC(O[C@H]2CC[C@]3(C=O)C4CC[C@]5(C)[C@@H](C6=CC(=O)OC6)CC[C@]5(O)[C@@H]4CC[C@@H]3C2)OC(C)C1O[C@@H]1O[C@H](CO)[C@@H](O[C@@H]2O[C@H](CO)[C@@H](O)[C@H](O)[C@H]2O)[C@H](O)[C@H]1O (stereo not given in full) | -4.28% [at 30.2 µM] (inactive) |
| CCCCCCC1C(=O)O[C@H](C)[C@H](NC(=O)c2cccc(NC=O)c2O)C(=O)O[C@@H](C)[C@@H]1OC(=O)CC(C)C (stereo not given in full) | -1.19% (inactive) |
| CC(C)[C@H](NC(=O)c1nn(Cc2ccc(F)cc2)c2ccccc12)C(N)=O | -0.279% (inactive) |
| Cc1sc2c(c1C)C(c1ccc(Cl)cc1)=NC(CC(=O)OC(C)(C)C)c1nnc(C)n1-2 (stereo not given) | 1.78% (inactive) |
| CC1CCCC(O)CC(=O)Cc2cc(O)cc(O)c2C(=O)O1 (stereo not given) | -5.08% [at 57.7 µM] (inactive) |
| C=C1C(=O)OC2/C=C(\COO)CC/C=C(\COC(C)=O)CC(OC(=O)C(C)CC)C12 (stereo not given) | -8.52% [at 57.7 µM] (inactive) |
| C[C@@H]1Cc2c(Cl)cc(C(=O)N[C@@H](Cc3ccccc3)C(=O)O)c(O)c2C(=O)O1 | 2.53% [at 57.7 µM] (inactive) |
| C[C@@H]1CCC2[C@@H](C)C(=O)OC3O[C@@]4(C)CCC1[C@]32OO4 (stereo not given in full) | 6.64% (inactive) |
| CO[C@H]1[C@@H](O)[C@@H](C)O[C@@H](O[C@@H]2C=C3C(OC(C)=O)CC4(O)C(CC[C@]5(C)[C@@H](C6=CC(=O)OC6)CC[C@]45O)[C@@]3(C)CC2)[C@@H]1O (stereo not given in full) | 0.787% [at 30.2 µM] (inactive) |
| COC(=O)C1=COC(C)C2CN3CCC4(C(=O)Nc5ccccc54)C3CC12 (stereo not given) | 0.702% [at 57.7 µM] (inactive) |
